According to PubChem BioAssay AID1159580 (chemical genetic matrix, 2015):
Screen size: about 5,500 compounds; about 2,000 (36%) were called active. Another 18% or so got no clear call; they are omitted. Cut-off read from the data, not from the text of the source: active = normalized growth mostly below about 0.91 (no sharp cut-off); inconclusive = no clear call, values can overlap the other calls; inactive = mostly above about 0.92. This is one part of the list.

Experiment: chemical genetic growth profiling, strain panel (AID 1159580);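 note: tested at 20 µM; growth read once vehicle control cultures reached saturation at 30 °C; 1 = growth at the plate median or of vehicle wells; lower values mean less growth of the strain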
Settings: S. cerevisiae deletion strains, growth OD

Measured: normalized growth

C[C@]12CCC3C(CC[C@H]4C[C@H](O)CC[C@]34C)C1CC[C@@H]2O (some centres not stated)
active: locus YBR021W, strain FUR4, active compounds read low 0.803 | locus YDR162C, strain NBP2, active compounds read low 0.628 | locus YDR502C, strain sam2, active compounds read low 0.899 | locus YGL078C, strain dbp3, active compounds read low 0.844 | locus YGL248W, strain PDE1, active compounds read low 0.882 | locus YGR135W, strain pre9, active compounds read low 0.858 | locus YGR252W, strain gcn5, active compounds read low 0.756 | locus YJL095W, strain BCK1, active compounds read low 0.721 | locus YKL009W, strain mrt4, active compounds read low 0.813 | locus YKR001C, strain vps1, active compounds read low 0.83 | locus YLR039C, strain RIC1, active compounds read low 0.538 | locus YLR262C, strain YPT6, active compounds read low 0.421 | locus YLR330W, strain CHS5, active compounds read low 0.891 | locus YNL298W, strain CLA4, active compounds read low 0.893 | locus YNL307C, strain MCK1, active compounds read low 0.885 | locus YNR052C, strain pop2, active compounds read low 0.884 | locus YOR184W, strain ser1, active compounds read low 0.82 | locus YPR163C, strain tif3, active compounds read low 0.844
inactive: locus YBR229C, strain ROT2, active compounds read low 1.01 | locus YCL029C, strain bik1, active compounds read low 0.948 | locus YDL035C, strain GPR1, active compounds read low 0.883 | locus YDL074C, strain BRE1, active compounds read low 0.929 | locus YDL101C, strain DUN1, active compounds read low 0.938 | locus YDL185W, strain tfp1, active compounds read low 0.978 | locus YDL192W, strain arf1, active compounds read low 0.965 | locus YDR101C, strain arx1, active compounds read low 0.991 | locus YDR318W, strain mcm21, active compounds read low 0.948 | locus YDR388W, active compounds read low 0.994 | locus YER110C, active compounds read low 1.01 | locus YER155C, strain BEM2, active compounds read low 1.01 | locus YER167W, strain BCK2, active compounds read low 1.02 | locus YGL086W, strain mad1, active compounds read low 0.951 | locus YGR078C, strain PAC10, active compounds read low 0.908 | locus YHR079C, strain IRE1 (second series), active compounds read low 1.01 | locus YHR094C, strain hxt1, active compounds read low 1 | locus YHR129C, strain ARP1, active compounds read low 0.968 | locus YHR200W, strain rpn10, active compounds read low 0.987 | locus YIL066C, strain RNR3, active compounds read low 1 | locus YIL073C, strain SPO22, active compounds read low 0.875 | locus YIL125W, strain kgd1, active compounds read low 0.993 | locus YIR030C, strain dcg1, active compounds read low 0.991 | locus YJL134W, strain LCB3, active compounds read low 1.01 | locus YJL168C, strain set2, active compounds read low 1 | locus YJL187C, strain SWE1 (second series), active compounds read low 0.882 | locus YJR075W, strain HOC1, active compounds read low 0.981 | locus YKL068W, active compounds read low 0.988 | locus YKL085W, strain MDH1 (second series), active compounds read low 1.01 | locus YKL085W, strain MDH1, active compounds read low 1.01 | locus YKL190W, strain CNB1, active compounds read low 1.02 | locus YLR058C, strain SHM2, active compounds read low 0.944 | locus YLR102C, strain apc9, active compounds read low 1 | locus YLR268W, strain sec22, active compounds read low 0.974 | locus YLR342W, strain FKS1 (second series), active compounds read low 0.814 | locus YLR371W, strain rom2, active compounds read low 1.05 | locus YLR418C, strain cdc73, active compounds read low 0.894 | locus YML016C, strain PPZ1, active compounds read low 0.989 | locus YML032C, strain rad52, active compounds read low 0.924 | locus YML124C, strain tub3, active compounds read low 1.01 | locus YMR078C, strain ctf18, active compounds read low 0.988 | locus YMR223W, strain ubp8, active compounds read low 0.936 | locus YMR307W, strain GAS1, active compounds read low 0.798 | locus YNL067W, strain RPL9B, active compounds read low 0.876 | locus YNL233W, strain BNI4, active compounds read low 0.904 | locus YNL250W, strain rad50, active compounds read low 0.912 | locus YNL271C, strain bni1, active compounds read low 0.942 | locus YOL006C, strain TOP1, active compounds read low 0.926 | locus YOL012C, strain htz1 1.56 | locus YOL147C, strain pex11, active compounds read low 1.01 | locus YOR061W, strain CKA2, active compounds read low 0.985 | locus YOR069W, strain VPS5, active compounds read low 0.957 | locus YOR136W, strain idh2, active compounds read low 0.984 | locus YOR144C, strain elg1, active compounds read low 0.994 | locus YOR316C, strain cot1, active compounds read low 0.992 | locus YPR119W, strain clb2, active compounds read low 0.992 | locus YPR141C, strain kar3, active compounds read low 1.02 | locus YPR167C, strain met16, active compounds read low 0.956 | strain wtn01, active compounds read low 0.961
